The values below come from ChEMBL document CHEMBL1156829.

“And” between values parts separate entries of the source, which are not always exact repeats. Equal values may be shown once. Over roughly 5,400 compounds, “IFI” has its median near 2; the highest 2% begin near 22. The sample as a whole holds a higher share of the highest values than the screen did.

The assay in a line: NOVARTIS: Inhibition Frequency Index (IFI) - the number of HTS assays where a compound showed > 50% inhibition/induction, expressed as a percentage of the number of assays in which the compound was tested. The format is functional.
In turn, `Cc1oc2c(c1C(=O)NC1CCS(=O)(=O)C1)C(=O)c1ccccc1C2=O` (stereo unspecified) yielded an IFI of 29.7%.
The value for `CCOC(=O)c1c(C)oc2c1C(=O)c1ccccc1C2=O` was 3.17%; that for `Cc1oc2c(c1C(=O)NCCCn1ccnc1)C(=O)c1ccccc1C2=O` was 24.3%.
`Cc1oc2c(c1C(=O)N1CCC(C)CC1)C(=O)c1ccccc1C2=O`: the IFI amounted to 15.4%.
The value for `Cc1oc2c(c1C(=O)NCC1CCCO1)C(=O)c1ccccc1C2=O` (stereo unspecified) was 17%.
Next, `Cc1oc2c(c1C(=O)NCc1cccnc1)C(=O)c1ccccc1C2=O`: 17.5%; `COc1cc(NC(C)CCCN(Cc2ccc(F)cc2)C(=O)CCc2ccccc2)c2ncccc2c1` (stereo unspecified): 1.71%; `COc1cc(NC(C)CCCN(Cc2ccc(OC)c(OC)c2)C(=O)CC(C)CC(C)(C)C)c2ncccc2c1` (stereo unspecified): 3.64%.
The value for `O=C(Cc1cccs1)N1CCN(c2ccccn2)CC1` was 2.35%.
`COc1ccc(C[C@H](N)C(=O)N[C@H]2[C@@H](O)[C@H](n3cnc4c(N(C)C)ncnc43)O[C@@H]2CO)cc1` came in with an IFI of 30.8%.
The value for `COCCN1C(=O)c2[nH]nc(-c3ccccc3O)c2C1c1ccc(SC)cc1` (stereo unspecified) was 0%.
The value for `C[n+]1c2ccccc2nc2ccc(NCCc3cnc[nH]3)cc21` was 15.4%.
Next, `C[n+]1c2ccccc2nc2ccc(NC3CCCCC3N)cc21` (stereo unspecified): 23.1%; `COc1ccc2c(c1)[nH]c1c(N3CCN(C(c4ccccc4)c4ccccc4)CC3)ncnc12`: 8.77%; `Cc1ccc(S(=O)(=O)c2c(COC(=O)c3cccc(C)c3)c(-c3ccccc3)nn2C)cc1`: 3.9%.
Take `CN[C@H]1C[C@@H]2O[C@](C)([C@H]1O)n1c3ccccc3c3c4c(c5c6ccccc6n2c5c31)C(=O)NC4`: the IFI is 46.2%.
`COc1cc2c(-c3cc(Br)ccc3O)nc3c(c(-c4ccccc4)nn3-c3ccccc3)c2cc1OC` returned an IFI of 3.03%.
Next, `CC[n+]1c(C=CN(C)c2ccccc2)oc(-c2ccccc2)c1-c1ccccc1`: 22.7%; `CC[n+]1c(C=CN(C)c2ccccc2)sc2ccc(Cl)cc21`: 9.09%; `CC[n+]1c(/C=C/N(C)c2ccccc2)sc(-c2ccccc2)c1-c1ccccc1`: 14.3%.
The value for `CC(NCc1ccccc1)c1cc(Cl)ccc1O` (stereo unspecified) was 0%.
Next, `Oc1c(C(Nc2ccccn2)c2cccc(Cl)c2Cl)ccc2cccnc12` (stereo unspecified): 15.4%.
In the case of `Cc1ccc(-c2c[n+](-c3ccccc3)c3n2CCCS3)cc1`, the IFI came to 7.69%.
`CC(C)(C)c1ccc(-c2c[n+](-c3ccccc3)c3n2CCCS3)cc1` returned an IFI of 23.1%.
Next, `Clc1ccc(-c2c[n+](-c3ccccc3)c3n2CCS3)cc1`: 0.725%; `CC1CNC2C(C)C3C(CC4C5CCC6CC(N)CCC6(C)C5CCC43C)OC2(O)C1` (stereo unspecified): 5.26%.
Compound `Oc1ccccc1-c1nc2sc(-c3ccccc3O)nc2s1` registered an IFI of 11%.
Next, `N#C/C(=C\C=C\c1ccc([N+](=O)[O-])o1)c1nc2ccccc2[nH]1`: 28.6%; `N#C/C(=C\c1ccc(Sc2ccccc2)o1)c1nc2ccccc2[nH]1`: 6.74%; `CCN(CC)c1ccc(/C=C(/C#N)c2nc3ccccc3[nH]2)o1`: 7.69%.
Next, `COc1cc(C(=O)NC2CC3CCC(C2)N3C2CC2)cc(OC)c1OC` (stereo unspecified): 0%.
Next, `COc1ccc(-c2c[n+](CC(=O)c3ccc(Cl)cc3)c3n2CCC3)cc1`: 5%.
As to `O=C(C[n+]1cc(-c2ccc(Cl)cc2)n2c1CCC2)c1ccc(C2CCCCC2)cc1`, the IFI came to 27.5%.
Next, `O=C(C[n+]1cc(-c2ccccc2)n2c1CCC2)c1ccc(C2CCCCC2)cc1`: 12.5%; `c1cc2cc(CN3CCc4nc(N5CCCCC5)sc4C3)ccc2[nH]1`: 4.17%; `CN1CCc2c(sc3nc(SCc4ccc(F)cc4)n(-c4ccccc4)c(=O)c23)C1`: 2.5%.
`COc1cc(/C=C2\CC/C(=C\c3cc(OC)c(OC)c(OC)c3)C2=O)cc(OC)c1OC` came in with an IFI of 2.7%.
The compound `CC1C/C(=C/c2ccncc2)C(=O)/C(=C/c2ccncc2)C1` (stereo unspecified) yielded an IFI of 33.3%.
Consider `COc1ccc2c(c1)c(C)cc[n+]2Cc1ccccc1`, for which the IFI was determined as 6.3%.
With `CC(C)(C)CC(=O)NCc1ccc(OC2CCN(CC(c3ccccc3)c3ccccc3)CC2)cc1`, the IFI worked out at 7.04%.
With `O=C1CCC(c2ccc(Cl)c(Cl)c2)c2ccc(O)cc21` (stereo unspecified), the IFI worked out at 0%.
`COc1cc2nc(N3CCN(c4nc(N)c5cc(OC)c(OC)cc5n4)CC3)nc(N)c2cc1OC` came in with an IFI of 23.1%.
Next, `COc1cc2nc(Nc3ccc(F)cc3)nc(N)c2cc1OC`: 0%; `COc1ccc(-c2cc(C3CCN(c4nc(N)c5cc(OC)c(OC)cc5n4)CC3)n[nH]2)cc1OC`: 7.41%.
The value for `CCc1c2ccc(C)n2cc[n+]1CC` was 6.02%.
Turning to `Cc1ccc(Nc2nc(NCc3ccccc3)c3ccccc3n2)cc1`, the IFI was found to be 0%.
With `COc1ccc(-c2ccc(C=NNC(=O)CNC(=O)c3ccc4c(c3)OCO4)o2)cc1Cl`, the IFI came out at 0%.
Next, `CC(C)(C)NC(=O)C(c1ccc(F)cc1)N(CCCN1CCOCC1)C(=O)c1ccc(-c2ccccc2)[nH]1` (stereo unspecified): 3.16%; `CCC(=O)CC(O)C[C@@H](C)C[C@H](NC(=O)[C@@H]1C[C@H](C)CN1C(=O)/C=C/[C@@H](C)CC)C(=O)N[C@H](C(=O)NC(C)(C)C(=O)N[C@@H](CC(C)C)C(=O)N[C@@H](CC(C)C)C(=O)NC(C)(C)C(=O)NC(C)(C)C(=O)NCCC(=O)N[C@@H](C)CN(C)C)[C@H](O)C(C)C` (stereo partly specified): 12.1%; `Cc1ccc(Cn2c(N3CCC(C(=O)NCc4ccccn4)CC3)nc3ccccc32)cc1`: 0%.
Next, `C[n+]1c(C=CNc2ccccc2)n(-c2ccccc2)c2ccc(Cl)cc21`: 12.5%; `Brc1ccc(-c2n(Cc3ccccc3)c3ccccc3[n+]2Cc2ccccc2)o1`: 15.4%; `CC[n+]1c(/C=C/C=C2\N(C)c3ccccc3C2(C)C)n(-c2ccccc2)c2ccc(C)cc21`: 21.4%.
The value for `CCN1C(=Cc2sc3cc(NC(C)=O)ccc3[n+]2CC)C=Cc2cc(C)ccc21` was 7.69%.
For the compound `CC1(C)C(=O)C2(CCCCC2)C(=O)OC1/C=C/c1ccccc1` (stereo unspecified), the IFI stood at 1.49%.
`COc1cc(C2C(C(=O)OCC(C)C)=C(C)NC3=C2C(=O)CC(c2ccccc2)C3)cc(Br)c1O` (stereo unspecified) showed an IFI of 4.65%.
Next, `N#CC(c1ccc(C(F)(F)F)cc1)c1ccc2c(C(F)(F)F)cc(C(F)(F)F)nc2n1` (stereo unspecified): 26.3%.
Turning to `CC[n+]1c(/C=C/C=C2\N(C)c3ccccc3C2(C)C)n(CCCOC(C)=O)c2ccccc21`, the IFI worked out at 14.3%.
In turn, `Cc1cccc(C)c1NC(=O)N1CCN(C(=O)c2nc(-c3ccccc3)nc(C)c2C(=O)OC(C)C)CC1C` (stereo unspecified) yielded an IFI of 2.8%.
Next, `CC[n+]1c(C=CN(C)C)sc2ccccc21`: 4.62%.
Next, `CCCCOc1cccc(C(=O)N(Cc2cccs2)c2ccc(OC)cc2)c1`: 0%.
As to `O=C(N/C(=C/C=C/c1ccccc1)C(=O)N1CCCCC1)c1ccc([N+](=O)[O-])cc1`, the IFI is 0.685%.
As for `Cc1occc1C(=O)NN=C/C(Cl)=C/c1ccccc1`, the IFI was determined as 7.69%.
The value for `COc1ccc(C2Nc3ccc4ccccc4c3C3=C2C(=O)CC(C)(C)C3)cc1Br` (stereo unspecified) was 0%; that for `c1ccc(CSc2nc3ccncc3[nH]2)cc1` was 0%.
The value for `CCCCNC(=O)NC(Cc1c[nH]c2ccccc12)C(=O)NC1CCCCC1` (stereo unspecified) was 4.21%.
The value for `Cc1ccc(CSCc2ccc(C(=O)NC3CC3)o2)cc1` was 0%; that for `CC[n+]1c(C=CC=C2N(C)c3ccccc3C2(C)C)sc2ccccc21` was 28.6%.
The compound `COc1cccc(C(=O)Oc2ccccc2-c2nc3cc(C)ccn3c2NC(C)(C)CC(C)(C)C)c1` had an IFI of 3.74%.
The value for `CC(C)C[C@@H](NC(=O)[C@H](C)NC(=O)CNC(=O)[C@@H](NC=O)C(C)C)C(=O)N[C@@H](C)C(=O)N[C@@H](C(=O)N[C@H](C(=O)N[C@@H](C(=O)N[C@@H](Cc1c[nH]c2ccccc12)C(=O)N[C@H](CC(C)C)C(=O)N[C@@H](Cc1c[nH]c2ccccc12)C(=O)N[C@H](CC(C)C)C(=O)N[C@@H](Cc1c[nH]c2ccccc12)C(=O)N[C@H](CC(C)C)C(=O)N[C@@H](Cc1c[nH]c2ccccc12)C(=O)NCCO)C(C)C)C(C)C)C(C)C` was 27.6%; that for `CC1=C(C=CC(C)C=NNC(=O)c2ccncc2)C(C)(C)CCC1` (stereo unspecified) was 0%; that for `CC(C)(C)OCCN(CC(O)CN(Cc1ccccc1)C(=O)NC(c1ccccc1)c1ccccc1)S(=O)(=O)c1ccccc1` (stereo unspecified) was 0.935%.
Next, `c1ccc(CSc2scnc2[P+](c2ccccc2)(c2ccccc2)c2ccccc2)cc1`: 27.8%; `CC1CN(C(=O)C(Cc2c[nH]c3ccccc23)NC(=O)C(c2ccccc2)c2ccccc2)CCN1C(=O)NCc1ccccc1` (stereo unspecified): 0%; `C=CCN1C=CC(=Cc2sc3ccccc3[n+]2C)c2ccccc21`: 17.6%.
Next, `COc1ccc2c(c1)C(C)=CC(C)(C)N2C(=O)CSc1nnc(-c2ccc(C)cc2)o1`: 0%; `CC[n+]1c(/C=C/C=C2\N(C)c3ccccc3C2(C)C)n(-c2ccccc2)c2ccc(Cl)cc21`: 21.4%; `COc1ccc(OC)c(NC(=O)c2cnn3c(C(F)(F)F)cc(-c4ccc(OC)c(OC)c4)nc23)c1`: 2.38%.
In turn, `CCC1=[N+](C)c2cccc3cccc(c23)N1C` came in with an IFI of 3.12%.
The value for `CCc1cccc2c(C#N)cn(CC(=O)Nc3ccc(OC)cc3)c12` was 7.69%; that for `COc1ccc(NC(=O)C2c3ccccc3C(=O)N(C3CCCC3)C2c2cccs2)cc1Cl` (stereo unspecified) was 6.25%; that for `CC[n+]1c(/C=C/C=C2\N(C)c3ccccc3C2(C)C)n(Cc2ccccc2)c2ccccc21` was 32.6%.
Next, `CCN1/C(=C/C=C/c2sc3ccccc3[n+]2CC)Sc2ccccc21`: 21.7%; `CC[n+]1c(/C=C2\C=Cc3cc(C)ccc3N2C)ccc2cc(C)ccc21`: 15.4%; `CN1/C(=C\C=C\C2=[N+](C)c3ccc4ccccc4c3C2(C)C)C(C)(C)c2ccccc21`: 23.1%.
The value for `CCN1C(=Cc2ccc3c4ccoc4ccc3[n+]2CC)C=Cc2c1ccc1occc21` was 28.6%; that for `C=CCSc1nc(N)c2c3c(sc2n1)CN(CCC)CC3` was 14%.
For the compound `CC(=O)Nc1ccc(-c2nc(-c3ccc(Oc4ccc(-c5[nH]c(-c6ccc(NC(C)=O)cc6)nc5-c5ccccc5)cc4)cc3)c(-c3ccccc3)[nH]2)cc1`, the IFI is 1.54%.
The value for `Clc1ccc(C[n+]2cc(-c3ccccc3)n3c2CCC3)cc1Cl` was 3.77%; that for `c1ccc(CSc2nnc3c(n2)[nH]c2ccccc23)cc1` was 0% and 3.82%.
Next, `CC[n+]1c(/C=C/C=C2\N(C)c3ccccc3C2(C)C)n(-c2ccccc2)c2cc(Cl)ccc21`: 33.3%.
